Data as given in PubChem BioAssay (NCATS).
Results filed as inconclusive are left out. Where a call stands in place of a potency, no number is given. Values without a mark were called inactive. Calls of active or inactive are those of the source. Calls come from the whole dose curve; as a rule, active = well fitted inhibition curve with a large enough effect; inconclusive = small, poorly fitted or top-dose-only effect; inactive = flat fitted curve, though single readings scatter.

Experiment: qHTS to identify inhibitors of the type 1 interferon - major histocompatibility complex class I in skeletal muscle: primary screen against the NCATS Pharmaceutical Collection (AID 1347407)
Settings: human skeletal muscle cells, IFN-b-induced MHC-I HiBiT luminescence, 24 h; series mostly up to 45.9 µM
In short: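 Immortalized human myoblasts (C25cl48) with HiBiT knocked into endogenous HLA-B*08:01 were stimulated with 4.0 ng/ml IFN-beta and treated with compounds ([…] top 46 uM) for 24 hrs at 37 C. HiBiT lytic luminescence read.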
Potency is the fitted concentration of half-maximal effect.

Structure (SMILES)	Potency	activity change, negative = inhibition
O=C(NCCc1c[nH]c2ccccc12)c1cccnc1	inactive	
O=C(CN1CCN(Cc2ccc3c(c2)OCO3)CC1)N1c2ccccc2Sc2ccccc21	inactive	
CCOc1ccccc1OCCN[C@H](C)Cc1ccc(OC)c(S(N)(=O)=O)c1	inactive	
CC(=O)N[C@@H](CCC(=O)O)C(=O)O	inactive	
O=C1OC(CN2CCOCC2)CN1/N=C/c1ccc([N+](=O)[O-])o1 (stereo not drawn)	inactive	
CC(=O)OC[C@H]1O[C@@H](n2ncc(=O)[nH]c2=O)[C@H](OC(C)=O)[C@@H]1OC(C)=O	inactive	
CC(C)[C@@H]1CC[C@@H](C)CC1=O	inactive	
NS(=O)(=O)c1cc2c(cc1Cl)NC(CC1CCCC1)NS2(=O)=O (stereo not drawn)	inactive	
CC[N+](C)(CC)CCOC(=O)C(O)(c1ccccc1)C1CCCCC1 (stereo not drawn)	inactive	
O=C1C(=O)c2ccccc2C(O)=C1C1CCC(c2ccc(Cl)cc2)CC1 (stereo not drawn)	inactive	
CCCCc1cc2ccccc2c(OCCN(C)C)n1	inactive	
N/C(=N\N=C\c1ccc(Cl)cc1)N/N=C/c1ccc(Cl)cc1	inactive	
CCCCNc1ccc(C(=O)OCCOCCOCCOCCOCCOCCOCCOCCOCCOC)cc1	inactive	
CC(=C(CCOC(=O)C(C)C)SSC(CCOC(=O)C(C)C)=C(C)N(C=O)Cc1cnc(C)nc1N)N(C=O)Cc1cnc(C)nc1N	inactive	
N=C(N)N1CCc2ccccc2C1		-4.74% [at 3.83 µM]
CC(=O)Nc1ccc(S(=O)(=O)Nc2ccc([N+](=O)[O-])cc2)cc1	inactive	
CC(C)[N+](C)(C)CC(O)COc1cccc2ccccc12 (stereo not drawn)	inactive	
O=C(O)Cc1csc(-c2ccc(Cl)cc2)n1	inactive	
O=C(Nc1ccccc1)OCC(CN1CCCCC1)OC(=O)Nc1ccccc1 (stereo not drawn)	inactive	

Structure (SMILES)	Potency	activity change, negative = inhibition
CC(=O)Oc1ccc(C)cc1	inactive	
Cc1ccccc1OCC(O)CO (stereo not drawn)	inactive	
CCN(CC)CCOC(=O)C(Cc1cccc2ccccc12)CC1CCCO1 (stereo not drawn)	inactive	
C[C@@]12C(=O)OC(=O)[C@]1(C)C1CCC2O1	13.3 µM (active)	
CC(CNC1CCCCC1)OC(=O)c1ccccc1 (stereo not drawn)	inactive	
NCCNC(=O)c1ccc(Cl)cn1	inactive	
CC(C)Nc1cccnc1N1CCN(C(=O)c2cc3cc(NS(C)(=O)=O)ccc3[nH]2)CC1	inactive	
CO[C@]12C[C@@H](COC(=O)c3cncc(Br)c3)CN(C)[C@@H]1Cc1cn(C)c3cccc2c13	inactive	
O=C(O)P(=O)(O)O	inactive	
CC(C(=O)O)c1cccc(Oc2ccccc2)c1 (stereo not drawn)	inactive	
CC(C)Cc1ccc(CC(=O)O)cc1	inactive	
CN1CCC[C@@H]1CCO[C@](C)(c1ccccc1)c1ccc(Cl)cc1	inactive	
CC(C)CCCC(C)N (stereo not drawn)	inactive	
CCc1cc(Cl)c(OC)c(C(=O)NC[C@@H]2CCCN2CC)c1O	inactive	
Cc1nc(-c2ccc(Cl)cc2)oc1COC(C)(C)C(=O)O	inactive	
Cc1cc(C)cc(OCC2CNC(=O)O2)c1 (stereo not drawn)	inactive	
O=C(c1ccc(F)cc1)C1CCN(CCn2c(=S)[nH]c3ccccc3c2=O)CC1	inactive	
Cc1cc2c(OCC(CNC(C)(C)C)OC(=O)c3ccccc3)cccc2[nH]1 (stereo not drawn)	inactive	
O=C1C(O)=C(O)C(=O)C(O)=C1O	inactive	
